From PubChem BioAssay (NCATS)
Inconclusive results are not listed. Entries that show only a call come without a potency. Activity calls are given as the source filed them. Calls follow the shape of the dose curve; as a rule, active = well fitted inhibition curve with a large enough effect; inconclusive = small, poorly fitted or top-dose-only effect; inactive = flat fitted curve, though single readings scatter.

How the values were obtained:
Assay in all cases: qHTS profiling for inhibitors of Plasmodium falciparum proliferation (AID 504749); also: nearly all actives have a fitted effect of over 60% in size
Settings in all cases: P. falciparum in erythrocytes, SYBR Green DNA, 72 h; series mostly up to 28.7 µM
CP268 = system: CP268
Method in brief: (§1)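 Readout was DNA-dye fluorescence from lysed cultures, ex 485/em 535 nm. Parasitized red cells had grown 72 h with compound; data scaled between 0.29 uM artemisinin and DMSO wells and corrected using vehicle-only plates.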

CP269 = system: CP269
Method in brief: as §1

CP286 = system: CP286
Method in brief: as §1

CP291 = system: CP291
Method in brief: as §1

CP297 = system: CP297
Method in brief: as §1

CP305 = system: CP305
Method in brief: as §1

CP315 = system: CP315
Method in brief: as §1

CP325 = system: CP325
Method in brief: as §1

CP329 = system: CP329
Method in brief: as §1

CP335 = system: CP335
Method in brief: as §1

DFO2036 = system: DFO2036
Method in brief: as §1

DIV14 = system: DIV14
Method in brief: as §1

DIV17 = system: DIV17
Method in brief: as §1

DIV30 = system: DIV30
Method in brief: as §1

Dd2 = system: Dd2
Method in brief: as §1

ECU = system: ECU
Method in brief: as §1

FAB9 = system: FAB9
Method in brief: as §1

GB4 = system: GB4
Method in brief: as §1

HB3 = system: HB3
Method in brief: as §1

ICS = system: ICS
Method in brief: as §1
Potency is read from the fitted curve at half-maximal effect.

Compound	Potency (CP268)	Potency (CP269)	Potency (CP286)	Potency (CP291)	Potency (CP297)	Potency (CP305)	Potency (CP315)	Potency (CP325)	Potency (CP329)	Potency (CP335)	Potency (DFO2036)	Potency (DIV14)	Potency (DIV17)	Potency (DIV30)	Potency (Dd2)	Potency (ECU)	Potency (FAB9)	Potency (GB4)	Potency (HB3)	Potency (ICS)
CC(=O)[C@@]1(O)CC[C@H]2[C@@H]3CCC4=CC(=O)CC[C@]4(C)[C@H]3CC[C@@]21C	inactive	inactive	inactive	inactive	inactive	inactive	inactive	inactive	inactive	inactive	inactive	inactive	inactive	inactive	inactive	inactive	inactive	inactive	inactive	inactive
Cc1ccc(Cl)c(Nc2ccccc2C(=O)O)c1Cl	inactive	inactive	inactive	inactive	inactive	inactive	–	inactive	inactive	inactive	inactive	inactive	inactive	inactive	inactive	inactive	inactive	inactive	inactive	inactive
CC(=O)Oc1cc(C(C)C)c(OCCN(C)C)cc1C	inactive	inactive	inactive	inactive	inactive	inactive	inactive	inactive	inactive	–	inactive	inactive	inactive	inactive	inactive	inactive	inactive	inactive	inactive	inactive
CC(=O)Nc1nnc(S(N)(=O)=O)s1	inactive	inactive	inactive	inactive	inactive	inactive	inactive	inactive	inactive	inactive	inactive	–	inactive	inactive	inactive	inactive	inactive	inactive	inactive	inactive
CCCOc1ccccc1-c1nc2n[nH]nc2c(=O)[nH]1	inactive	inactive	inactive	inactive	inactive	inactive	inactive	inactive	inactive	–	inactive	inactive	inactive	inactive	inactive	inactive	inactive	inactive	inactive	–
NC(=Nc1ccccc1)Nc1ccccc1	inactive	inactive	inactive	inactive	–	inactive	inactive	inactive	inactive	inactive	inactive	–	inactive	inactive	–	inactive	inactive	–	inactive	inactive
C#CCN(C)CCCOc1ccc(Cl)cc1Cl	inactive	inactive	inactive	inactive	inactive	inactive	inactive	inactive	inactive	inactive	inactive	inactive	–	inactive	inactive	inactive	inactive	inactive	inactive	inactive
CCCN(CCC)CCc1cccc2c1CC(=O)N2	inactive	inactive	inactive	inactive	inactive	inactive	inactive	inactive	inactive	–	inactive	inactive	inactive	inactive	inactive	inactive	inactive	inactive	inactive	inactive
OCCN1CCN(CCCN2c3ccccc3C=Cc3ccccc32)CC1	13.5 µM (active)	9.53 µM (active)	7.08 µM (active)	12 µM (active)	12 µM (active)	10.7 µM (active)	–	8.49 µM (active)	–	6.75 µM (active)	11.2 µM (active)	1.2 µM (active)	1.69 µM (active)	6.75 µM (active)	4.47 µM (active)	2.82 µM (active)	–	6.75 µM (active)	8.91 µM (active)	4.47 µM (active)
Nc1nc(N)c2nc(-c3ccccc3)c(N)nc2n1	inactive	inactive	inactive	inactive	inactive	inactive	inactive	inactive	inactive	–	inactive	inactive	inactive	inactive	inactive	2.82 µM (active)	3.16 µM (active)	1.35 µM (active)	inactive	inactive
CCn1cc(C(=O)O)c(=O)c2cc3c(cc21)OCO3	inactive	inactive	inactive	inactive	inactive	inactive	inactive	inactive	inactive	inactive	inactive	inactive	–	inactive	inactive	inactive	inactive	inactive	inactive	inactive
NS(=O)(=O)c1cc2c(cc1Cl)NC(C1CC3C=CC1C3)NS2(=O)=O (stereo unspecified)	inactive	inactive	inactive	inactive	inactive	inactive	inactive	inactive	inactive	inactive	inactive	inactive	inactive	inactive	inactive	inactive	inactive	inactive	inactive	inactive
C[C@H](CS)C(=O)N1CCC[C@H]1C(=O)O	inactive	inactive	inactive	inactive	inactive	inactive	inactive	inactive	inactive	inactive	inactive	inactive	inactive	inactive	inactive	inactive	inactive	inactive	inactive	inactive
NC1=NCC2c3ccccc3Cc3ccccc3N12 (stereo unspecified)	inactive	inactive	inactive	inactive	inactive	inactive	inactive	inactive	–	–	inactive	–	13.5 µM (active)	inactive	inactive	inactive	inactive	–	inactive	–
Cc1ccc(S(=O)(=O)NC(=O)NN2CCCCCC2)cc1	inactive	inactive	inactive	inactive	inactive	inactive	inactive	inactive	inactive	inactive	inactive	inactive	inactive	inactive	inactive	inactive	inactive	inactive	inactive	inactive
CC1=NS(=O)(=O)c2cc(Cl)ccc2N1	inactive	inactive	inactive	inactive	inactive	inactive	inactive	inactive	inactive	inactive	inactive	inactive	inactive	inactive	–	inactive	inactive	inactive	–	inactive
Brc1c(NC2=NCCN2)ccc2nccnc12	inactive	inactive	inactive	inactive	inactive	inactive	inactive	inactive	inactive	–	inactive	–	–	inactive	inactive	–	inactive	12 µM (active)	–	3.98 µM (active)
Nc1c2c(nc3ccccc13)CCCC2O (stereo unspecified)	inactive	inactive	inactive	inactive	inactive	inactive	inactive	inactive	inactive	inactive	inactive	inactive	–	inactive	inactive	inactive	inactive	inactive	inactive	inactive
C[n+]1cc2c3c(ccc2c2ccc4cc5c(cc4c21)OCO5)OCO3	inactive	inactive	inactive	inactive	inactive	–	inactive	–	inactive	inactive	inactive	–	inactive	inactive	inactive	inactive	inactive	–	inactive	inactive
CCNC(=O)N1CCN(CCCC(c2ccc(F)cc2)c2ccc(F)cc2)CC1	2.39 µM (active)	5.36 µM (active)	2.24 µM (active)	6.01 µM (active)	6.01 µM (active)	6.01 µM (active)	6.75 µM (active)	2.13 µM (active)	–	1.9 µM (active)	2.51 µM (active)	7.57 µM (active)	13.5 µM (active)	6.75 µM (active)	2 µM (active)	2.51 µM (active)	3.98 µM (active)	10.7 µM (active)	4.47 µM (active)	2.82 µM (active)
COC(=O)[C@H]1[C@H]2C[C@@H]3c4[nH]c5cc(OC)ccc5c4CCN3C[C@H]2C[C@@H](OC(=O)c2cc(OC)c(OC)c(OC)c2)[C@@H]1OC	15.1 µM (active)	9.53 µM (active)	11.2 µM (active)	15.1 µM (active)	3.38 µM (active)	–	16.9 µM (active)	13.5 µM (active)	13.5 µM (active)	8.49 µM (active)	–	1.69 µM (active)	1.51 µM (active)	1.07 µM (active)	12.6 µM (active)	5.01 µM (active)	–	13.5 µM (active)	11.2 µM (active)	3.55 µM (active)
c1cnc(N2CCN(Cc3ccc4c(c3)OCO4)CC2)nc1	inactive	inactive	inactive	inactive	–	inactive	inactive	inactive	inactive	inactive	inactive	–	inactive	inactive	inactive	inactive	inactive	inactive	inactive	inactive
CCCCNc1c(C(=O)OCC)c(C)nc2c1cnn2CC	inactive	inactive	inactive	inactive	inactive	inactive	inactive	inactive	inactive	–	inactive	inactive	–	inactive	inactive	inactive	inactive	inactive	inactive	–
CC[N+](C)(C)c1cccc(O)c1	inactive	inactive	inactive	inactive	inactive	inactive	inactive	inactive	inactive	inactive	inactive	inactive	–	inactive	inactive	inactive	inactive	inactive	inactive	inactive
OCCN1CCN(CC/C=C2/c3ccccc3Sc3ccc(C(F)(F)F)cc32)CC1	13.5 µM (active)	4.78 µM (active)	8.91 µM (active)	9.53 µM (active)	6.75 µM (active)	7.57 µM (active)	–	6.01 µM (active)	6.75 µM (active)	4.26 µM (active)	–	–	6.75 µM (active)	8.49 µM (active)	7.94 µM (active)	12.6 µM (active)	–	6.75 µM (active)	6.31 µM (active)	6.31 µM (active)
CNC1(C)C2CCC(C2)C1(C)C (stereo unspecified)	inactive	inactive	inactive	inactive	inactive	inactive	inactive	inactive	inactive	–	inactive	inactive	inactive	inactive	–	inactive	inactive	10.7 µM (active)	inactive	inactive
CCCCNc1ccc(C(=O)OCCN(C)C)cc1	inactive	inactive	inactive	inactive	inactive	inactive	inactive	–	–	inactive	–	–	–	inactive	inactive	inactive	inactive	inactive	inactive	inactive
